Bioassay records from PubChem.
Most compounds without a hit are left out; they make up all but 3.3% or so of the library.
SUMO HTRF inh: inhibitors of in vitro SUMOylation cascade, primary screen, biochemical, HTRF, uHTS | inhibition, % at 35 µM | SUMO-conjugating enzyme UBC9 (Homo sapiens), P63279 | AID 2006, 2009 | HTRF SUMOylation assay, SAE1/SAE2 + UBC9 | 290,000 compounds, 0.36% hits; in the data active = inhibition above about 50%, passing the limit was not always enough
Target sequence (P63279 whole entry, looked up): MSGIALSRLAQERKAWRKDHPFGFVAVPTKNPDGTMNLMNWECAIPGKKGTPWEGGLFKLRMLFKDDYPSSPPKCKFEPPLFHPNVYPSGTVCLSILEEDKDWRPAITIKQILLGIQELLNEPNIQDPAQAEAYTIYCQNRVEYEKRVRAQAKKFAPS
NR3A LBD binder: binders of NR3A ligand-binding domain, primary screen, biophysical, differential scanning fluorimetry, uHTS. NR3A LBD differential scanning fluorimetry, Tm shift; 0% = protein alone, 100% = glycine-bound protein. Tm shift relative to glycine control, % at 25 µM. 340,000 compounds, 2.5% hits. AID 1259313, 2017;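 active = melting temperature shift of at least 10% of the positive control shift, at one fixed dose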
UBC13 inh: UBC13 polyubiquitin chain formation inhibitors, primary screen, biochemical, TR-FRET, uHTS | Ubiquitin-conjugating enzyme E2 N (Homo sapiens), P61088 | inhibition, % at 20 µM | 330,000 compounds, 0.47% hits; in the data active = inhibition above about 45%, passing the limit was not always enough
Target sequence (P61088 whole entry, looked up): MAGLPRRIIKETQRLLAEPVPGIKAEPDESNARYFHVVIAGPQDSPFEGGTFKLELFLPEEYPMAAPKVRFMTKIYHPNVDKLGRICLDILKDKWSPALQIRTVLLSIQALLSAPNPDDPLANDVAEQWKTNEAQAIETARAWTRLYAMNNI
HGIII-sPLA2 inh: human group III sPLA2 inhibitors, primary screen, biochemical, QFRET, BODIPY PC-A2 liposome substrate; Group 3 secretory phospholipase A2 (Homo sapiens), Q9NZ20; QFRET BODIPY PC-A2 liposome hydrolysis, fluorescence; inhibition, % at 12.2 µM; 370,000 compounds, 0.56% hits;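 active = inhibition above mean plus 3 SD of compounds lying within the high and low control bounds, cut at about 19% in these data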;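 also: 0% = median of test compound wells and 100% = no enzyme DMSO wells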
hGIII sPLA2 conf: human group III sPLA2 inhibitors, confirmation, biochemical, QFRET, triplicate; shares compounds with HGIII-sPLA2 inh; recombinant hGIII-sPLA2, BODIPY PC-A2 QFRET fluorescence; inhibition, % at 12.2 µM; 2,000 compounds, 34% hits;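 active = mean inhibition across triplicates above the hit cutoff set in the earlier primary screen, cut at about 19% in these data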;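 also: 0% = enzyme with DMSO and 100% = DMSO wells lacking enzyme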
535nm interf: 535nm fluorescence optical interference, confirmation, artefact control for HGIII-sPLA2 inhibitor project, biochemical, QFRET; shares compounds with HGIII-sPLA2 inh; BODIPY FL product fluorescence interference; inhibition, % at 12.2 µM; 2,000 compounds, 8.5% hits;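 active = average inhibition above the solvent-only control mean plus 3 SD, cut at about 6% in these data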;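 also: 0% = DMSO with substrate plus product and 100% = DMSO with substrate alone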
535nm interf DR: 535nm fluorescence optical interference, dose response, artefact control for HGIII-sPLA2 inhibitor project, biochemical, QFRET. IC50, µM. shares compounds with HGIII-sPLA2 inh. BODIPY FL product fluorescence interference, cell-free. 240 tested, under 10 active. AID 743455, 2014;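 active = IC50 at or below 10 µM; inactive = IC50 above 10 µM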
An asterisk follows results filed as active; ? = inconclusive; . = not tested or not shown.

SMILES | SUMO HTRF inh | NR3A LBD binder | UBC13 inh | HGIII-sPLA2 inh | hGIII sPLA2 conf | 535nm interf | others
COC(=O)c1ccc(C(=O)OC)c(NC(=S)N2CCC(C)CC2)c1 | 22.2 | -5.4 | 16.9 | 22.4* | 6.6 | -6.2
CC1(C)CC(CCN)(Cc2ccccc2Cl)CCO1 (stereo not given) | 2.0 | 1.3 | ? | 19.7* | 10.5 | -11.6
O=C(OCn1nnc2ccccc2c1=O)c1cc(-c2ccccc2)nc2ccccc12 | 3.0 | -25.4 | 17.5 | 23.4* | -3.6 | -1.5
CCOc1ccc(NCC(=O)Nc2ccc(C)cc2C)cc1 | -5.3 | -1.4 | -4.4 | 5.5 | . | .
COC(=O)C(C(=O)OC)C1OC23CN(S(=O)(=O)c4ccc(C)cc4)C=CC2(C)C3c2ccccc21 (stereo not given) | . | . | . | -15.8 | . | .
C/C(=N\NC(=S)NCC(C)(C)C)c1cc(F)cc(F)c1O | 10.4 | 6.2 | 11.2 | 33.1* | 42.7* | 0.3 | 535nm interf DR=>122
Cc1cccc(NC(=O)CN2CCN(C(=O)C3CCC3)CC2)c1C | . | 3.0 | 4.0 | 20.7* | -6.9 | -4.8
CC(C)(CO)Cc1cc(C(C)(C)C)c(O)c(C(C)(C)C)c1 | . | 1.9 | -3.5 | 19.9* | -1.6 | -9.3
CC(=O)N1CCOc2ccc(S(=O)(=O)N3CCC(C(=O)Nc4cc(C)cc(C)c4)CC3)cc21 | -2.5 | -2.8 | 9.2 | -2.0 | . | .
COc1ccc(C2=CCN(C)C(=O)N2c2ccc([N+](=O)[O-])cc2)cc1 | . | . | . | -2.4 | . | .
CN1C(=O)C[C@@](C#N)(C(=O)N2CCCC2)[C@H]1c1ccccc1 | . | . | . | -1.4 | . | .
NC(=O)c1c(N)[nH]c(C(=O)c2ccccc2)c1-c1cccc2ccccc12 | . | . | . | -1.1 | . | .
Cc1ccc2[nH]c(-c3cccc(N)c3)cc2c1 | -19.4 | 30.6* | 9.1 | 25.0* | 4.4 | 4.2
COc1ccc(S[C@]2(C(=O)N3CCN(c4ncccn4)CC3)CC(=O)N(C(=O)C3CC3)[C@@H]2c2ccc(OC)cc2)cc1 | . | . | . | -3.7 | . | .
O=C(Nc1ccc(C(O)(C(F)(F)F)C(F)(F)F)cc1)c1ccc(F)cc1Cl | . | . | . | -7.7 | . | .
CC1CC(O)(CC(O)(c2ccccc2)c2ccccc2)C(C)CN1C (stereo not given) | 10.5 | 3.3 | -0.1 | 19.3* | -12.8 | -15.8
O=C(Nc1ccc(C(F)(F)F)cc1)C1(c2ccccc2)CC1 | -0.1 | -2.2 | -4.1 | 25.4* | 4.2 | -10.9
O=C(COC(=O)c1ncc(Cl)c(Cl)c1Cl)Nc1cccnc1Cl | . | -1.8 | -6.5 | 20.2* | -5.4 | -3.3
COc1cccc(/C=C2\CC3(OC(=O)C(C)(C)C)CCCN2C3)c1 (stereo not given) | . | . | . | -3.1 | . | .
CC1(C(=O)NS(=O)(=O)C2CC2)CCN(C(=O)c2c(F)cccc2F)C1 (stereo not given) | . | . | . | 19.6* | 3.3 | 1.6
N#CCCN1CCCc2cc(N=Nc3ccc(C(F)(F)F)cc3)ccc21 | -2.8 | -3.5 | -128.9 | 23.1* | 24.2* | 8.4*
COc1ccc(NCC(=O)Nc2ccc(Br)cc2F)c(OC)c1 | -3.9 | -0.4 | 2.9 | 22.1* | 22.8* | 4.0
COc1ccc(NC(=O)NNC(=O)c2ccc3ccccc3c2O)cc1OC | -5.9 | -3.5 | 3.7 | 28.1* | 28.0* | 0.5 | 535nm interf DR=>122
Cc1ccc(-n2[nH]c(C)c(C=Nc3ccc(S(=O)(=O)N4CCOCC4)cc3)c2=O)c(C)c1 | 2.5 | . | 0.8 | 22.4* | 8.4 | -12.5
O=C(OCc1cn(Cc2ccc(Cl)cc2)nn1)N1CCCC1 | . | . | . | -0.6 | . | .
SMILES | SUMO HTRF inh | NR3A LBD binder | UBC13 inh | HGIII-sPLA2 inh | hGIII sPLA2 conf | 535nm interf | others
COC(=O)C1=NN(C(=O)c2ccccc2)C(O)(c2ccc([N+](=O)[O-])cc2)C1 (stereo not given) | 14.5 | -8.9 | -20.9 | 33.3* | 56.6* | 16.9*
COc1ccc(C2NCCc3c2[nH]c2ccccc32)cc1CSc1nc2ccccc2s1 (stereo not given) | -11.5 | -8.5 | . | 19.8* | -2.3 | -3.9
Clc1nc(Nc2ccc(N3CCOCC3)cc2)c2ccccc2n1 | -14.6 | 0.8 | 21.8 | 2.7 | . | .
CC1(C)CC2C1CCC1(O)CC2(C)CCC1N(O)c1ccc(C(=O)NCCO)cn1 (stereo not given) | . | 5.2 | 15.3 | 20.6* | 24.4* | -7.3
Cc1onc(-c2ccccc2)c1C(=O)NNC(=S)NC(=O)c1ccc2c(c1)OCO2 | -63.9 | -3.7 | -11.4 | 27.2* | 42.5* | -11.4 | 535nm interf DR=>122
Cc1ccccc1NC(=O)CSc1nnc(CNC(=O)c2ccc3c(c2)OCO3)n1C | 12.7 | -0.5 | -1.8 | 4.5 | . | .
COc1cc(/C=N/n2c(-c3cc(-c4ccccc4)n[nH]3)n[nH]c2=S)ccc1OCc1ccccc1 | . | . | . | 15.8 | . | .
Cc1ccc(NS(=O)(=O)c2cc3c(cc2Cl)NC(=O)CO3)cc1C | . | . | . | -32.8 | . | .
COc1ccc(OC)c(S(=O)(=O)N2CCCC(C(=O)N3CCN(Cc4ccccc4)CC3)C2)c1 (stereo not given) | . | . | . | 6.3 | . | .
Cc1cccc2c1CCC1CN(Cc3ccccc3)S(=O)(=O)N21 (stereo not given) | . | . | . | -3.8 | . | .
O=[N+]([O-])c1ccc(Cl)c(C2Nc3cccc4cccc(c34)N2)c1 | 50.5 | 1.4 | -1.8 | 32.0* | 56.7* | 17.9*
Cn1nc(C(=O)NCc2ccccc2Cl)c2c1-c1ccccc1S(=O)(=O)C2 | . | -1.0 | 3.1 | 0.4 | . | .
CCOc1cccc(/C=N/NC(=S)Nc2cc(S(=O)(=O)N3CCOCC3)ccc2N2CCOCC2)c1O | -13.0 | -4.7 | -13.4 | 23.3* | 33.4* | -16.1
CN1CCc2ccccc2CC1=O | -12.1 | -2.0 | 16.8 | 20.4* | -1.0 | -5.4
CC1(C)CC(=O)C=C(Nc2ccc(Br)cn2)C1 | -6.7 | . | 0.8 | 21.2* | 2.3 | -8.4
CN(Cc1ccccc1)S(=O)(=O)c1ccc(NC(=O)C2CCCO2)cc1 (stereo not given) | 16.8 | 0.4 | 4.0 | 23.4* | -4.7 | -13.8
O=C(N/N=C/c1ccccn1)c1cc(-c2ccc3ccccc3c2)n[nH]1 | -22.7 | 1.5 | 16.5 | -2.8 | . | .
CC1CCCN(C(=S)Nc2ccc3nc4n(c(=O)c3c2)CCCCC4)C1 (stereo not given) | 13.7 | -4.6 | 1.1 | 26.6* | 10.2 | -10.3
O=C(NCCS(=O)(=O)N1CCN(c2ccccc2)CC1)c1ccc2c(c1)OCO2 | . | 0.8 | 1.8 | -4.0 | . | .
O=S(=O)(O)c1ccc(O)c2cc(Nc3ccccc3)ccc12 | . | -8.0 | . | 25.0* | 11.0 | 1.0
CC(=O)Oc1cc2c(s1)CCN(C(C(=O)C1CC1)c1ccccc1F)C2 (stereo not given) | . | . | . | -3.9 | . | .
